A549 tox-1 = kills or reduces viability of A549 cells in Nrf2 counter-screen | A549 ARE-Fluc cells, CellTiter-Fluor viability, 18-24 h | Potency, µM (series often up to 46 µM), without a hit: at the highest dose activity change, negative = cytotoxicity, actives largely listed as inhibitors | 390,000 tested, 0.16% active; further: on the % scale 0 is the no-effect control and ±100 the full control effect
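A549 ARE-Fluc cells in 5% FBS OPTI-MEM, 5000 cells/well, rested 2 h then exposed to compounds in concentration-response for 18-24 h at 37 °C. Viability by CellTiter-Fluor fluorescence (Ex 405/Em 525) after 30 min; luciferase luminescence (BugLite, 15 min, RT) read afterwards.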
Nrf2 activator = activators of Nrf2 (ARE) signaling; AREc32 ARE-luciferase reporter (MCF7-derived line), luminescence, 24 h; Potency, µM (doses to about 46.1 µM), for inactives: at the top dose activation, actives largely listed as activators; 410,000 tested, 0.31% active; AID 624171; further: % of control where 0% means no effect; nearly all actives have a fitted effect of over 65% in size
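Reporter line AREc32 (ARE-Fluc), seeded overnight in OPTI-MEM with 5% FBS; compound pin-transferred, 24 hr at 37 deg C, 5% CO2; luminescent read-out.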
Nrf2 inh = blocks Nrf2 signaling. Potency, µM (highest dose often 46 µM), inactives show at the highest dose activity change, negative = inhibition, actives largely listed as inhibitors. 360,000 tested, 2.1% active. A549 ARE-Fluc reporter, luciferase luminescence, 18-24 h; further: on the % scale 0 is the no-effect control and ±100 the full control effect; nearly all actives have a fitted effect of over 60% in size
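Two sequential reads on A549 ARE_Fluc cells exposed to compound for 18-24 h: a CellTiter-Fluor fluorescence read for viability, then a luciferase luminescence read for Nrf2/ARE activity.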
TGFb inhibitor = blocks TGF-b signaling. HepG2 CAGA-GFP TGF-b/SMAD3 reporter, GFP fluorescence, 18 h; TGF-beta stimulated, 500 pg/mL final. Potency, µM (highest dose often 46.1 µM), for inactives: at the highest dose activity, negative = inhibition, hits mostly inhibitors. 410,000 tested, 1.2% active; further: on the % scale 0 is the no-effect control and ±100 the full control effect; nearly all actives have a fitted effect of over 65% in size
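Per well, imaged GFP fluorescence of HEPG2 CAGA-GFP cells gives the signal; cells get compound, then TGF-beta (500 pg/mL final), 18 h at 37 degrees C; %Activity versus -TGF-beta and +DMSO controls.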
HepG2 viability = HepG2 cytotoxicity, counter-screen for TGF-b inhibitors; AID 588856; Potency, µM (highest dose often 46.1 µM), without a hit: top-dose activity change, negative = cytotoxicity, usual class: cytotoxic; HepG2 CAGA-GFP viability, ATP luminescence, 18 h; 410,000 tested, 0.76% active
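CellTiter-Glo luminescence gave cytotoxicity after 18 hours at 37 degrees C. The cells were HepG2 CAGA-GFP in 1% FBS DMEM, stimulated with 500 pg/mL TGF-beta after compound addition. %Activity was normalised to no-cell wells (complete cell-killing) and DMSO (no toxicity), and curves were fitted and classified.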
FLuc counter 3 = blocks purified firefly luciferase in Nrf2 counterscreen; shares compounds with Nrf2 inh; purified firefly luciferase, luminescence inhibition; Potency, µM (top dose mostly 57.5 µM), for inactives: at the top dose activity change, negative = inhibition, actives largely listed as inhibitors; 1,400 tested, 4% active; AID 720522; further: on the % scale 0 is the no-effect control and ±100 the full control effect; nearly all actives have a fitted effect of over 65% in size
Target sequence (P08659 whole entry, looked up): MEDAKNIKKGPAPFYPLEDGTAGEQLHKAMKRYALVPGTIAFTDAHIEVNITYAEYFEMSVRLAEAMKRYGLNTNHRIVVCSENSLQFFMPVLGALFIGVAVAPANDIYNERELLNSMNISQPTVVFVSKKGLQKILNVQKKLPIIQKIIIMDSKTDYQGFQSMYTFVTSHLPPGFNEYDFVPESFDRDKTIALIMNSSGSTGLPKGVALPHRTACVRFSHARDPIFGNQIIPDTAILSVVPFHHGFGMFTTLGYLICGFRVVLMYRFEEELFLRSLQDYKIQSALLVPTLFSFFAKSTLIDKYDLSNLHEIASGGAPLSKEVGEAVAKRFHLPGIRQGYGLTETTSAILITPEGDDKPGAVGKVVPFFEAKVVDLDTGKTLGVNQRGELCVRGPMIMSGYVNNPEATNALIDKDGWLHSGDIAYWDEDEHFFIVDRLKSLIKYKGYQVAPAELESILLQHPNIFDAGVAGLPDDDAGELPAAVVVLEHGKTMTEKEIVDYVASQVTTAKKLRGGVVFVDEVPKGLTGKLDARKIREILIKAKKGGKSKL
A549 tox-2 = A549 cytotoxicity, Nrf2 inhibitor counterscreen; shares compounds with Nrf2 inh; A549 ARE-Fluc cells, cytotoxicity counterscreen; Potency, µM (titrated, usually from 46.1 µM), without a hit: at the highest dose activity change, negative = cytotoxicity, most hits filed as inhibitors; 1,400 tested, 2% active;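 further: cells exposed to compounds for 18 to 24 hours; on the % scale 0 is the no-effect control and ±100 the full control effect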
ARE-Fluc inh = Nrf2 inhibition confirmed, A549 ARE-luciferase | shares compounds with Nrf2 inh | 1,400 tested, 74% active | A549 ARE-firefly luciferase reporter, luminescence | Potency, µM (highest dose often 46.1 µM), for inactives: at the highest dose activity change, negative = inhibition, hits mostly inhibitors; further: on the % scale 0 is the no-effect control and ±100 the full control effect; nearly all actives have a fitted effect of over 65% in size
* marks the source's active call; other numbers are inactive results; ? = inconclusive; · = no result shown; [ ] = remark or other dose. Most compounds without a hit are left out; they make up all but 3.6% or so of the library. The call rests on the fitted dose curve; in most records, active means well fitted curve in the direction sought with a large enough effect; inconclusive means small, poorly fitted or top-dose-only effect, or another doubt; inactive means no such curve, though single readings can be large; an effect the other way counts as inactive or inconclusive. Potency means the concentration at half of the fitted maximal effect.

SMILES	A549 tox-1	Nrf2 activator	Nrf2 inh	TGFb inhibitor	HepG2 viability	FLuc counter 3	A549 tox-2	ARE-Fluc inh
Fc1ccc2[nH]c3c(N4CCc5ccccc5C4)ncnc3c2c1	?	4%	7.3µM*	?	-76%	-15%	-16%	·
Cc1ccc(NS(=O)(=O)c2ccc(C(=O)N3CCN(c4ncccn4)CC3)cc2)cc1	?	1%	5.8µM*	-25%	-4%	-1%	-4%	8.2µM*
CN(CC(=O)Nc1ccccc1Br)c1ncnc2sccc12	-8%	0%	9.2µM*	1%	1%	4%	1%	?
COc1ccc2c(/C=C/c3cc[n+](C)cc3)c[nH]c2c1	?	1%	1.3µM*	10%	-35%	4%	?	1.6µM*
COc1ccc(CC(=O)Nc2cccc(S(=O)(=O)N3CCCC3)c2)cc1OC	-21%	3%	4.6µM*	-26%	-27%	0%	-13%	7.3µM*
COc1ccc(CCC2(C)NC(=O)N(C(C)C(=O)Nc3ccccc3F)C2=O)cc1 (centres undefined)	-1%	-1%	-10%	3%	13%	·	·	·
COc1ccc(/C=N/NS(=O)(=O)c2ccccc2)cc1OC(=O)c1ccc(C)cc1	-9%	-3%	9.2µM*	-5%	-16%	1%	-1%	7.3µM*
O=C(Oc1cccc2ccccc12)c1ccco1	0%	-1%	-4%	-3%	-9%	·	·	·
CCC(C)NC(=O)c1sc2nc(C)c(C(=O)Nc3ccc(C)cc3C)c(-c3ccc(Cl)cc3)c2c1N (centres undefined)	14%	-1%	0%[9.27 µM]	-24%	-25%	·	·	·
COCCOC(=O)c1c(NC(=O)CSc2cccc[n+]2[O-])sc(C(N)=O)c1C	8%	0%	-17%	1%	-1%	·	·	·
CCOc1ccc(Br)cc1CNc1ccc2c(c1)OCCO2	8%	1%	3%	18%	-11%	·	·	·
COc1ccccc1N1CCN(C(=O)CCSCc2ccccc2F)CC1	-1%	-1%	0%	19%	-2%	·	·	·
CC(=O)N1CCCC1c1nc2ccccc2n1Cc1ccccc1C (centres undefined)	?	1%	3.3µM*	-1%	-10%	1%	-7%	18%
Cc1ccc(Cl)cc1N1CCN(C(=O)c2cc3c(=O)n(C)c4ccccc4c3n2C)CC1	-18%	0%	4.1µM*	4%	6%	4%	-22%	6.5µM*
COc1ccc(C(=O)N2CCN(c3ccc([N+](=O)[O-])c(NCCc4ccc(OC)c(OC)c4)c3)CC2)cc1	?	3%	2.9µM*	?	-35%	1%	-24%	5.8µM*
COc1ccc(C)cc1NC(=O)CSc1ccc(-c2sc(C)nc2C)nn1	-20%	0%	9.2µM*	0%	3%	?	-19%	?
COc1ccc(-c2noc(CCCCC(=O)N3CCN(c4cc(C)ccc4C)CC3)n2)cc1	-22%	-1%	3.7µM*	?	-2%	-21%	-9%	7.3µM*
Cc1cc(C)nc(SCC(=O)Nc2ccnc3ccccc23)n1	?	3%	1.2µM*	-17%	-11%	-2%	-9%	-24%
Cc1ccc2[nH]cc(/C=C/c3cc[n+](C)cc3)c2c1	-42%	11%	1.8µM*	60%	-18%	0%	-30%	1.3µM*
O=c1c2ccccc2oc2ccc(Oc3ccccc3)cc12	16%	27%	?	?	-5%	·	·	·
CCN(CC)S(=O)(=O)c1ccc(N2CCOCC2)c(NC(=O)c2cc(Cl)c3c(c2)OCO3)c1	1%	0%	?	-1%	-17%	·	·	·
COc1ccc(C2C(C#N)=C(SC)NC3=C2C(=O)CC(C)(C)C3)cc1 (centres undefined)	10%	0%	4%	10%	-14%	·	·	·
COc1ccc(NC(=O)Nc2cccc3c2O[C@H](CN(C)S(=O)(=O)c2cn(C)cn2)[C@@H](C)CN([C@H](C)CO)C3=O)cc1	-3%	-1%	-15%	-15%	5%	·	·	·
CC(=O)c1c(C)[nH]c(C(=O)OCC(=O)NCc2ccc(Cl)cc2)c1C	-14%	6%	8.2µM*	-26%	-30%	2%	0%	13µM*
O=C(N/N=C/c1sc(N2CCOCC2)nc1-c1ccccc1)c1cccc(S(=O)(=O)N2CCCC2)c1	?	3%	2.6µM*	?	-18%	2%	-17%	23µM*
SMILES	A549 tox-1	Nrf2 activator	Nrf2 inh	TGFb inhibitor	HepG2 viability	FLuc counter 3	A549 tox-2	ARE-Fluc inh
COc1cccc(C(=O)C(=O)c2cccc(OC)c2OC)c1OC	-3%	5%	4%	-1%	-12%	·	·	·
Cc1cccc(N2CCN(C(=O)c3cc4c(=O)oc5ccccc5c4s3)CC2)c1C	-12%	-1%	0%[9.27 µM]	20%	-10%	·	·	·
CCCCc1ccc(NC(=O)OC)cc1	-1%	2%	38%	18%	9%	·	·	·
Cc1ccc(C(=O)NNC(=O)C2CCN(Cc3ccccc3)CC2)cc1	-3%	-1%	·	-2%	-23%	·	·	·
CC[n+]1ccc(/C=C/c2c[nH]c3ccccc23)cc1	?	5%	1.3µM*	120%	-23%	-1%	?	4.6µM*
O=C(COc1ccc(S(=O)(=O)NC2CCCC2)cc1)N1CCCCC1	-6%	-1%	-31%	-5%	0%	·	·	·
CCCCn1c(=N)n(CCOc2ccc(C)cc2)c2ccccc21	3%	5%	5%	?	-97%	·	·	·
CC1CCCCN1S(=O)(=O)c1ccc(C(=O)Nc2nnc(-c3ccccc3Cl)o2)cc1 (centres undefined)	?	0%	5.2µM*	-22%	6%	-2%	?	6.5µM*
Cc1cc(=O)n(CC(=O)N2CCN(c3ccccc3F)CC2)c2c1c(C)nn2C	-6%	1%	8.2µM*	-30%	-32%	1%	-7%	?
O=C(Cc1n[nH]c(=O)c2ccccc12)Nc1cccc(S(=O)(=O)N2CCCCCC2)c1	-14%	4%	9.2µM*	?	5%	-2%	-7%	9.2µM*
O=C(N/N=C(\c1ccccc1)c1cccnc1)c1cccc(F)c1	?	?	7.3µM*	?	-40%	-20%	?	1.8µM*
